In the library only some 3.1% were active in any assay of this set; here they are far more common.
HSF-1 act = increases HSF-1 driven luciferase reporter signal; 300,000 tested, 1.7% active; activation, % at 9 µM; NIH3T3-HGL HSF-1 luciferase reporter, MG132, 8 h; 100% = twice DMSO control signal;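 active means mean replicate activation of at least 50% with a set share of replicates each reaching 50%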
ARNT-TACC3 inh = disrupts binding between human ARNT and TACC3. 390,000 tested, 0.66% active. AID 623870. AlphaScreen His-ARNT PAS-B/GST-TACC3 binding, luminescence; TACC3 fragment carries E629A point mutation. inhibition, % at 9.99 µM;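 active means mean inhibition of replicates at least 50% and at least half of replicates each reaching 50%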
HIF activator = HIF pathway transcriptional activation. 300,000 tested, 0.32% active. activation, % at 7.5 µM (by protocol). U2OS HRE-luciferase reporter, luminescence; normalized: DMSO 0%, desferrioxamine 100%;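 active means mean activation of at least 10% of the iron chelator positive control signal, with at least half of replicates also reaching 10%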
HSF1 inhib = HSF1 inhibition. NIH3T3-HGL HSE-luciferase, MG132-induced, luminescence 8 h; hits give low values. activity change, negative = inhibition, % at 7.5 µM (by protocol). 300,000 tested, 0.77% active. AID 2098;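 active means more than half of replicate wells show activity change below -50%, luminescence cut by over half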;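 further: luciferase reports HSF-1 transcriptional activity via heat shock element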
HSP90 refold inh = blocks HSP90-mediated luciferase refolding in reticulocyte lysate | inhibition, % at 5.6 µM | 290,000 tested, 0.91% active | Rabbit reticulocyte lysate, luciferase refolding luminescence, 3 h;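 active means inhibition above the screen-wide mean plus 3 SD, computed separately per campaign, cut at about 16% in these data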;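 further: inhibitors lower the luminescence because luciferase stays unfolded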
Each line names hits and unclear results; the compound was inactive in the other large screens.

c1ccc(SCCOCCN2CCOCC2)cc1	HSF-1 act 64
O/N=C1/C2C3CC4C5C3C1C5C1(OCCO1)C42 (configuration not stated)	HIF activator 61
O=C(c1cccnc1)N1C[C@H]2[C@@H](c3ccccc31)[C@H](CO)N2C(=O)C1CCOCC1	none (no result: HSF-1 act, HIF activator, HSF1 inhib, HSP90 refold inh)
O=C(OCc1c(F)cccc1Cl)c1cc([N+](=O)[O-])ccc1N1CCOCC1	none (no result: HSP90 refold inh)
COCc1cc(CN2CCCC2)c(O)c2ncccc12	ARNT-TACC3 inh 60.0
Cc1nnc(SCC(=O)Nc2ncc3c(n2)CCCC3=O)s1	none
O=C(Cc1cccnc1)N[C@H]1CC[C@@H](CCn2cc(Cc3ccccc3)nn2)O[C@@H]1CO	none (no result: HSF-1 act, HIF activator, HSF1 inhib, HSP90 refold inh)
O=C1C=C(NCc2ccccc2)c2ccccc2C1=O	HSF-1 act 70.3
CCOC(=O)c1c(COc2ccccc2)oc2ccc(O)cc12	HSF-1 act 105 (no result: ARNT-TACC3 inh)
COc1cc(/C=N/Nc2nc3ccccc3[nH]2)cc(OC)c1O	HSF-1 act 149
CC(=O)N(C)C[C@@H]1Oc2ncc(-c3cccnc3)cc2C(=O)N([C@@H](C)CO)C[C@H]1C	none (no result: HSF-1 act, HIF activator, HSF1 inhib, HSP90 refold inh)
Cn1c(-c2sc3cc(C(F)(F)F)cnc3c2-c2ccccn2)n[nH]c1=S	none (no result: ARNT-TACC3 inh)
COc1ccc(S(=O)(=O)N2CCOCC2)cc1NC(=O)COC(=O)c1[nH]c(C)c(C(C)=O)c1C	none (no result: HSF-1 act, HIF activator, HSF1 inhib, HSP90 refold inh)
COc1ccc(NC(=O)N(C)C[C@H]2OCCCC[C@H](C)Oc3ccc(NC(=O)CCC(F)(F)F)cc3C(=O)N([C@H](C)CO)C[C@@H]2C)cc1	none (no result: HSF-1 act, HIF activator, HSF1 inhib, HSP90 refold inh)
COc1cc2c(cc1NC(=O)C(C)OC(=O)C1CC(=O)N(Cc3ccco3)C1)oc1ccccc12 (configuration not stated)	HSF-1 act 74
C[C@@H]1CCCCO[C@@H](CN(C)S(=O)(=O)c2cn(C)cn2)[C@H](C)CN([C@H](C)CO)C(=O)c2cc(NC(=O)Nc3ccc(C(F)(F)F)cc3)ccc2O1	none (no result: HSF-1 act, HIF activator, HSF1 inhib, HSP90 refold inh)
C=C(C(=O)c1ccccc1)C(CC(=O)c1ccccc1)c1ccccc1 (configuration not stated)	HSF-1 act 144
O=C(NC(=S)Nc1nc2ccc(F)cc2s1)c1ccco1	HSF-1 act 89.4
CCCC(=O)Nc1ccc(C#Cc2ccccc2)cc1	HSF-1 act 61.3
O=C1/C(=N\S(=O)(=O)c2cccs2)C([n+]2cccc(Cc3ccccc3)c2)=C([O-])c2ccccc21	HSF-1 act 139
Cc1ccc(N=c2c([N+](=O)[O-])nn(-c3ccc4c(c3)OCCO4)n2O)cc1F	HSF1 inhib -79
COc1ccc(NC(=S)NNC(=O)c2nnn(-c3ccccc3)c2C)cc1	ARNT-TACC3 inh 62
Cc1nc2scc(C)n2c(=O)c1S(=O)(=O)N1CCN(c2cccc(C(F)(F)F)c2)CC1	HSF1 inhib -65 (no result: ARNT-TACC3 inh)
CC(C)c1nnc(NC(=O)CCS(=O)(=O)c2nc(-c3cccs3)cc(C(F)(F)F)n2)s1	HSF-1 act 195
CCC(C)Nc1nc(Cl)nc(N(C#N)CN2C(=O)c3ccccc3S2(=O)=O)n1 (configuration not stated)	HSF-1 act 76
CCN1CCN(c2ccc(NC(=O)c3ccc(Br)o3)cc2)CC1	HSF-1 act 56
CCOC(=O)C(=CNc1cc(C)nn1-c1ccc(Cl)cc1)C(=O)OCC	none
Oc1ccc(N=Cc2ccc(OCc3ccccc3)cc2)cc1	HSF-1 act 65
O=C(/C(=C/c1ccc(Cl)cc1)c1nc2ccccc2[nH]1)c1ccccc1	HSF-1 act 184
COc1ccc(S(=O)(=O)N[C@H]2CC[C@H](CC(=O)N3CCc4ccccc4C3)O[C@@H]2CO)cc1	none (no result: HSF-1 act, HIF activator, HSF1 inhib, HSP90 refold inh)
CCOc1ccccc1NC(=O)CCS(=O)(=O)c1cccs1	HSF1 inhib -89
CC(C)c1nc2ccccc2c2nnc(SCC(=O)NCc3ccco3)n12	HSF1 inhib -60.5
CC(C)C(=O)Nc1ccc2c(c1)C(=O)N(C)[C@H]1CC[C@@H](CC(=O)NCc3ccc(F)cc3)O[C@H]1CO2	none (no result: HSF-1 act, HIF activator, HSF1 inhib, HSP90 refold inh)
C[C@@H]1CN([C@H](C)CO)C(=O)c2cccc(NC(=O)NC3CCCCC3)c2O[C@H]1CN(C)C	none (no result: HSF-1 act, HIF activator, HSF1 inhib, HSP90 refold inh)
CCOC(=O)C(=Cc1ccc(-n2cncn2)cc1)C(=O)OCC	HSF-1 act 127
O=C(CCc1nnc2ccc(N3CCC4(CC3)OCCO4)nn12)NCc1ccc(F)cc1	HSF1 inhib -72.2
COc1ccc(/C=N/Nc2ccccn2)cc1O	ARNT-TACC3 inh 26.2
CCCCc1nnc(NC(=O)c2ccc3[nH]c(=O)c(=O)[nH]c3c2)s1	HIF activator 197.3 (no result: ARNT-TACC3 inh)
C=CCn1c(Cc2nc3ccc(Cl)cc3[nH]2)n[nH]c1=S	ARNT-TACC3 inh 36
O=C(C=Cc1ccccc1Cl)c1ccccc1	none (no result: HSF-1 act, HIF activator, HSF1 inhib, HSP90 refold inh)
C[C@H]1CN([C@@H](C)CO)C(=O)c2cc(-c3ccc(C#N)cc3)cnc2O[C@@H]1CN(C)CC1CCCCC1	none (no result: HSF-1 act, HIF activator, HSF1 inhib, HSP90 refold inh)
Cc1cc(C)c2c(n1)sc1c(=O)[nH]c(SCc3ccccc3)nc12	HSF1 inhib -89
O=[N+]([O-])c1ccc(N/N=C/c2ccccc2O)cc1	HSF-1 act 73, HIF activator inconclusive
Cc1ccccc1S(=O)(=O)N[C@H]1CC[C@H](CCNS(=O)(=O)c2cccc(F)c2)O[C@@H]1CO	none (no result: HSF-1 act, HIF activator, HSF1 inhib, HSP90 refold inh)
O=C(NCCCN1CCOCC1)c1ccc(CS(=O)(=O)Cc2ccccc2Cl)o1	ARNT-TACC3 inh active
CC(C)c1nnc(NC(=O)CCS(=O)(=O)Cc2ccccc2)s1	none
CC(=O)NNc1ncnc2ccccc12	none (no result: HSF-1 act, HSF1 inhib)
COc1ccccc1OCC(=O)Nn1c(=S)[nH]c2ncccc2c1=O	none
O=C(CNCCc1ccc(F)cc1)Nc1cc(F)ccc1F	HSF1 inhib -60
N#Cc1ccc(-c2ccc3c(c2)[C@H]2[C@H](CCN2C(=O)CN2CCOCC2)[C@@H](CO)N3)cc1	none (no result: HSF-1 act, HIF activator, HSF1 inhib, HSP90 refold inh)
c1ccc(-c2nnc(Cn3c4ccccc4c4nc5ccccc5nc43)o2)cc1	none (no result: HSF-1 act, HIF activator, HSF1 inhib)
CCC(C(=O)NC(C)(C)C)N(Cc1ccc(F)cc1)C(=O)c1snc(C(N)=O)c1N (configuration not stated)	HSF1 inhib -67.1
Cc1ccc(C2=N/C(=C\N3CCCCC3)C(=O)O2)cc1	HSF-1 act 63
CCn1c(CNc2ccc(Cl)cc2)nnc1SCC(=O)OC1CCCCC1	HSF-1 act 60.1
Cc1ccc(-c2c(C(=O)N/N=C/c3cccnc3)nnn2-c2nonc2N)cc1	none
C[C@H]1CN([C@@H](C)CO)C(=O)c2cccc(NC(=O)C3CCOCC3)c2O[C@@H]1CN(C)S(C)(=O)=O	none (no result: HSF-1 act, HIF activator, HSF1 inhib, HSP90 refold inh)
CCOC(=S)SCC(=O)Nc1nc(-c2ccccc2)cs1	HSF-1 act 67
COC(=O)CNc1c(-c2ccccc2)nc2ccc(Br)cn12	HSF-1 act 51
COCC(=O)N1C[C@H](C)[C@H](OC)CN(C)C(=O)c2cc(NC(=O)c3cnccn3)ccc2OC[C@H]1C	none (no result: HSF-1 act, HIF activator, HSF1 inhib, HSP90 refold inh)
CCS(=O)(=O)Nc1ccc2c(c1)C(=O)N(C)C[C@H](OC)[C@H](C)CN(CC1CCCC1)[C@@H](C)CO2	none (no result: HSF-1 act, HIF activator, HSF1 inhib, HSP90 refold inh)
Cc1ccc(OCc2nc(-c3cccs3)no2)c([N+](=O)[O-])c1	HSF-1 act 104
NNC(=O)c1cc(-c2cccs2)nc2ccccc12	none
C(=C\c1ccccc1)/C=N/Nc1nc2ccccc2s1	none (no result: HIF activator)
O=C(O)c1cccc(NC(=O)c2ccc(COc3ccc(Cl)cc3)cc2)c1	none

Assay outcomes deposited in PubChem BioAssay by several laboratories.
